Screens as filed in PubChem.
TEAD-YAP block = TEAD-YAP interaction inhibition; HEK-TIYL cells, TEAD-Gal4/YAP UAS-luciferase luminescence; inhibition, % at 9.12 µM; 640,000 tested, 1.4% active; AID 1259422; in the data active = inhibition above about 32%;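 note: 0% = median of test compound wells and 100% = reference inhibitor wells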
GPR151 ag = human GPR151 activation; PathHunter beta-arrestin GPR151 cells, luminescence; 650,000 tested, 1% active; activation, % at 11.2 µM; in the data active = activation above about 4.9%;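 note: 0% = median of compound wells and 100% = cells with positive control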
Target sequence (Q8TDV0 whole entry, looked up): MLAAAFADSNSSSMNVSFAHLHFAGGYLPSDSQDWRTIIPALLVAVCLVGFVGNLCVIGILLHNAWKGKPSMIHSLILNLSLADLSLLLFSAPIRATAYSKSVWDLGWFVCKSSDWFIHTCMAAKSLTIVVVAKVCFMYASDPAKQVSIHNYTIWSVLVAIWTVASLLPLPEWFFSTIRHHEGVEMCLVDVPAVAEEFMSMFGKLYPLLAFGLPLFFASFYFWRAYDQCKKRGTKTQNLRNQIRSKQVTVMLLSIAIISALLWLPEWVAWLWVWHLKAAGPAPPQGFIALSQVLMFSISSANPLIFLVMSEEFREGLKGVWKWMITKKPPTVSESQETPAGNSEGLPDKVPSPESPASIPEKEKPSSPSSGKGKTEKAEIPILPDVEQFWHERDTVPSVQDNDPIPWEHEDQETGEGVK
MITF inh = human MITF inhibition, primary screen; O75030; AlphaScreen MITF homodimerization, bead proximity signal; inhibition, % at 2.6 µM; 650,000 tested, 0.91% active; AID 1259374; in the data active = inhibition above about 50%;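 note: 0% = vehicle wells with protein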
FBW7 act = human FBW7 E3 ligase activation, primary screen; normalized activity (activation), % at 26.1 µM; AlphaScreen FBW7–phospho-cyclin E peptide binding, activator screen; 650,000 tested, 0.13% active; in the data active = normalized activity above about 1.9%;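 note: purified mutant Fbw7 with reduced substrate affinity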
The depositor's hits bear a star; . = no result given; ! = not confirmed by another sample. Compounds with a hit are over-represented: about 3.5% of the library has one in this group of screens.

SMILES | TEAD-YAP block | GPR151 ag | MITF inh | FBW7 act
c1ccc2[nH]c(-c3cc(-c4cc(-c5nc6ccccc6[nH]5)c5ccccc5n4)nc4ccccc34)nc2c1 | 82* | -10 | 11 | 0
Cc1ccc(COc2cccc3ccc(N4CCN(C(=O)c5ccco5)CC4)nc23)cc1 | 7 | 1 | -7 | 0
Cc1ccc(-c2nc(CSCC(=O)O)c(C)o2)cc1 | 81* | -1 | -3 | 0
CCC(Sc1ccc2nnc(-c3ccccn3)n2n1)C(=O)OC (stereo unspecified) | -14 | 2 | 15 | 7.2*
Cc1ccc(/C(C#N)=C\c2ccc3c(c2)OCCO3)cc1 | 56* | -4 | -7 | 0
CNC(=O)c1ccccc1Nc1cc(Nc2ccc(-c3cncnc3)cc2)ncc1C(F)(F)F | 32* | 1 | 8 | 0
Cc1ccc(C(=O)Cn2c3ccccc3n3nc(C)nc23)cc1 | 47* | -1 | 0 | 0
COc1ccc(C2Nc3ccccc3C(=O)N2c2ccccc2)cc1COc1cc(C)c(Cl)cc1C(C)C (stereo unspecified) | -11 | 0 | -6 | 0
CC(=O)c1cccc(-c2nc(NCCCN3CCCC3=O)c3ncn(-c4ccccc4)c3n2)c1 | 58* | -1 | -7 | 0
CN(C)N1C(N)=C(C#N)C(c2ccccc2Cl)C2=C1CCCC2=O (stereo unspecified) | 5 | -2 | 11 | 0
COc1cc(/C=C2\SC(NC(C)=O)=NC2=O)cc(OC)c1OC | -7 | -1 | -13 | 0
COc1cccc(C(=O)c2nc3ccccc3n2C)c1OC | 1 | 0 | 14 | 0
O=C(O[C@@H]1Cc2c(O)cc(O)cc2O[C@@H]1c1cc(=O)c(O)c2c(O)c(O)cc([C@H]3Oc4cc(O)cc(O)c4C[C@H]3O)c2c1)c1cc(O)c(O)c(O)c1 | 1 | 4 | 106* | 0
C=C(C)CN1c2ccccc2Sc2ccccc21 | -11 | 0 | -6 | 0
Cc1cc(=O)oc2cc(NC(=O)Cn3ncc4c3-c3ccccc3OC4)ccc12 | 49* | 0 | -1 | 0
CSc1ccc(/C=N\NC(=O)c2ccccn2)cc1 | 49* | -7 | 11 | 1
COc1cccc(NC(=O)CSc2nc(NC3CCCCC3)c3ccccc3n2)c1 | 44* | 1 | 14 | 0
O=C(CN(Cc1ccc(Br)cc1)S(=O)(=O)c1ccccc1)Nc1ccc(OCc2ccccc2)cc1 | -1 | -1 | -7 | 0
COc1ccc(OC)c(S(=O)(=O)N2CC(C)CC(C)C2)c1 (stereo unspecified) | 2 | 0 | -13 | 0
CC(=O)Nc1cnc(NC(=O)c2ccc(Cl)cc2)cc1C | 52* | 0 | -2 | 0
CCN(c1ncnc(N)c1[N+](=O)[O-])C1CCCCC1 | 51* | 0 | 21 | 0
CCN(CC)C(=O)Sc1nc2ccccc2s1 | 44* | -6 | 25 | 0
Cc1ccc(CN2C(=O)CSc3ccc(C(=O)NCCC(C)C)cc32)cc1 | -1 | -1 | 11 | 0
OCCNc1nc(N2CCOCC2)nc2c1ncn2-c1ccccc1 | 48* | 0 | 5 | 0
OC(c1ccccc1)c1nnc(SCc2ccccc2)n1-c1ccccc1 (stereo unspecified) | 0 | 1 | -4 | 0
SMILES | TEAD-YAP block | GPR151 ag | MITF inh | FBW7 act
COc1ccccc1[C@@H]1C[C@H](OC(=O)c2ccc(F)cc2)C(=O)N1C | -2 | 0 | -20 | 0
CCN1/C(=C/c2ccc3ccc(C)cc3[n+]2C)Sc2ccccc21 | 90* | 2 | 20 | 0
O=C(N/N=C/c1c[nH]c2ccccc12)c1cc(-c2ccncc2)nc2ccccc12 | 35* | -2 | 6 | 0
CCC(=O)C1CCCN(C(=O)CCN2Cc3cc(OC)ccc3OC(CC)C2)C1 (stereo unspecified) | -4 | 0 | 5 | 0
Cc1cc(Nc2ccccc2)nc(N2CCN(C(=O)C(C)(C)C)CC2)n1 | 32* | 1 | -5 | 0
CC(C)NC1CCC(Nc2cc(Nc3ccccc3C(N)=O)c(C(F)(F)F)cn2)CC1 (stereo unspecified) | 94* | -2 | 9 | 0
O=C(Nc1ccc2ccccc2c1)c1ccc(C2CCCCC2)cc1 | 34* | 1 | -2 | 0
O=C1CN(Cc2ccccc2)CC(=O)N1 | 6 | 2 | 8 | 0
COc1ccc(NC(=O)c2ccc(S(=O)(=O)N3CCc4ccccc4C3)cc2)c2ccccc12 | -2 | 1 | 17 | 0
CN(Cc1ccccc1)c1cc(-c2ccncc2)nc(-c2cccnc2)n1 | -7 | 1 | 6 | 0
COc1cccc(Cn2c(=O)n(CCCCC(=O)NC3CCCCC3)c(=O)c3ccccc32)c1 | 1 | -1 | -15 | 0
COc1ccc2cc(Br)ccc2c1CC(=O)Nc1nc(C)cs1 | 38* | -1 | 4 | 0
O=C(Nc1ccc(N2CCN(Cc3ccccc3)CC2)cc1)c1ccco1 | -4 | 0 | 9 | 1
COc1cc(NC(=O)c2ccc(F)cc2F)cc(-n2cnnn2)c1 | 6 | 0 | -7 | 0
O=C1CC(c2ccccc2)CC(O)=C1C=NCc1ccccc1Cl (stereo unspecified) | 51* | 2 | 7 | 0
COc1ccc(Nc2nc(N)c3ccccc3n2)cc1 | 73* | -11 | 23 | 0
O=c1c(-c2ccc(O)cc2)coc2cc(O)ccc12 | 73*! | -2 | 19 | 0
O=c1[nH]c2ccc(S(=O)(=O)NCCO)cc2[nH]1 | 3 | -1 | 2 | 0
N#CC1=C(N)N(c2sc3c(c2C#N)CCCCC3)C2=C(C(=O)CCC2)C1c1cccs1 (stereo unspecified) | 53* | 2 | -5 | 0
O=C(Nc1ccc(O)cc1)c1c(O)c2c([nH]c1=O)CCCC2 | 68* | 2 | 4 | 0
Cn1ccnc1SCc1cc(=O)c(OC(=O)c2ccc(Cl)cc2)co1 | 0 | -1 | 1 | 0
OCCNc1nc(Nc2ccncc2)nc2c1ncn2-c1ccsc1 | 60* | 2 | 13 | 0
CC(=O)NC(c1ccc(Cl)cc1Cl)c1cc([N+](=O)[O-])c2cccnc2c1O (stereo unspecified) | 31 | 1 | 58* | -2
O=C(NC1CC1)c1ccc(-c2nc(NCCCN3CCCC3=O)c3ncn(-c4ccccc4)c3n2)cc1 | 64* | 0 | 1 | 0
NC(=O)c1ccccc1Nc1cc(NC(=O)Cc2ccc([N+](=O)[O-])cc2)ncc1C(F)(F)F | 96* | 1 | 2 | 0
O=C(Nc1cc(-c2ccccc2Oc2ccccc2F)ccn1)C1CCOC1 (stereo unspecified) | 37* | 0 | 1 | 0
CC(=O)Nc1ccc(-c2csc(Nc3ccc([N+](=O)[O-])cc3)n2)cc1 | 1 | -1 | -1 | 0
CCOC(=O)C1CCN(Cc2cccc(OC)c2OC)CC1 | 1 | 0 | -17 | 0
